A selection: hits, their analogues and other compounds. The true share with any hit is near 13%.
HCV inh: inhibitors of hepatitis C virus infection; Potency, µM (series often up to 41.8 µM), inactives show at the highest dose activity change, negative = inhibition, most hits filed as inhibitors; actives 3.4% (n = 340,000); Huh7.5.1 HCVcc-Cre infection, luciferase reporter, 44 h; active = well fitted inhibition curve with a large enough effect; inconclusive = small, poorly fitted or top-dose-only effect, or another doubt; inactive = no such curve, though single readings can be large or run the other way; also: potency is read from the fitted curve at half-maximal effect; % is scaled to controls: 0 for no effect and ±100 for the full control effect
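Cells (1,000/well) were plated 4 h before compound, then infected with HCVcc-Cre virus (~0.5 moi). After 44 h further culture, infection was read as luciferase luminescence following a 15 min substrate incubation at room temperature.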
MARV entry inh: Marburg virus entry inhibition. Marburg virus pseudotyped entry inhibition, cell reporter. Potency, µM (top dose mostly 37.8 µM), for the others: at the highest dose activity change, negative = inhibition, hits mostly inhibitors. actives 1.8% (n = 300,000). AID 540276; calls by dose curve; tested in HEK293 cells; also: potency is read from the fitted curve at half-maximal effect; % is scaled to controls: 0 for no effect and ±100 for the full control effect
LASV entry inh: inhibitors of Lassa virus binding or cell entry | Lassa virus pseudotype entry inhibition, cell reporter | Potency, µM (doses to about 37.9 µM), without a hit: top-dose activity change, negative = inhibition, most hits filed as inhibitors | actives 1.2% (n = 300,000) | AID 540256; calls by dose curve; tested in HEK293 cells; also: potency is read from the fitted curve at half-maximal effect; % is scaled to controls: 0 for no effect and ±100 for the full control effect; nearly all actives have a fitted effect of over 50% in size
CHX counter: counter-screen hit for Shiga toxin inhibitors, cycloheximide; cell reporter, cycloheximide protein synthesis inhibition counterscreen; max response, %; actives 12% (n = 300,000); AID 2314; in the data active = max response mostly above about 13%, no sharp cut-off; inactive = mostly below about 14%; also: read at 38.3 µM for the half of the compounds with a filed dose; 0% is about no effect
Shiga inhibitor: inhibitors of Shiga toxin in Vero cells; actives 9.2% (n = 290,000); AID 2315; Vero cells, Shiga toxin protein synthesis inhibition reporter; inhibition, % at 38.7 µM; in the data active = inhibition mostly above about 28%, no sharp cut-off; inactive = mostly below about 43%; also: 0% is about no effect
FMDV antiviral: blocks foot and mouth disease virus; FMDV antiviral cell-based qHTS; actives 1.2% (n = 410,000); Potency, µM (highest dose often 57.9 µM), for the others: at the top dose activity change, negative = inhibition, hits mostly inhibitors; calls by dose curve; tested in HEK293T cells; also: read-out not given here; potency is read from the fitted curve at half-maximal effect; % is scaled to controls: 0 for no effect and ±100 for the full control effect; nearly all actives have a fitted effect of over 45% in size
Numbers without * were called inactive; ? = inconclusive; . = no result shown; [ ] = another dose, or the depositor's remark.

SMILES	HCV inh	MARV entry inh	LASV entry inh	CHX counter	Shiga inhibitor	FMDV antiviral
O=C1CCCN1CCCNC(=S)Nc1ccccc1Cl	25%	4%[46.1 µM]	-2%	-2	-7	1%
COc1ccc(-c2sc3ccccc3c2/C=C/c2ccc(OC)c(OC)c2)cc1	-1%	.	.	.	.	1%
CC(=O)c1cccc(NC(=O)c2ccc(N(C)S(=O)(=O)c3ccc(C)cc3)cc2)c1	?	.	.	-2	-22	?
COC(=O)Cc1ccc2oc(-c3cccnc3)nc2c1	10%	-13%[46.1 µM]	6%	49*	88*	50%
N#CC1(NC(=O)COC(=O)c2nc(Cl)c(Cl)c(N)c2Cl)CCCCC1	22%	26%	?	.	.	-1%
COc1ccccc1C(=O)NCCC(=O)Nc1ccc(C)cn1	1%	6%[46.1 µM]	29%[46.1 µM]	17	29	-4%
Cc1ccccc1CNC(=O)c1cc2cccc3c2n1CC(C)S3 (stereo unspecified)	.	.	-4%[46.1 µM]	.	.	-9%
C/C(=N\NC(=O)c1cc(C)[nH]n1)C(C)(C)C	32%	14%	19%	2	18	16%
CCn1c(=O)c2c(nc3n2CCCN3Cc2ccccc2)n(C)c1=O	-8%	.	.	-4	-19	-26%
O=C(NCc1ccc2c(c1)OCO2)C(=S)N1CCOCC1	15%	0%[46.1 µM]	18%[46.1 µM]	12	5	16%
N/C(=N\OC(=O)COc1ccc2ccccc2c1)c1ccccn1	-17%	?	?	67*	128*	.
Oc1cc(Cl)ccc1Oc1ccc(Cl)cc1Cl	-12%	.	.	-1	7	?
COc1ccc(/C=N/Nc2ncc(C(F)(F)F)cc2Cl)cc1OC	?	13µM*	3%	5	20	-14%
Cc1ccc(-c2c(C(=O)N/N=C/c3ccco3)nnn2-c2nonc2N)cc1	-5%	4%[46.1 µM]	11%[46.1 µM]	-4	-5	-2%
CN(C)c1ccc(Nc2nc3ccccc3n3nnnc23)cc1	.	-25%[46.1 µM]	-3%[46.1 µM]	.	.	?
COc1ccc2ccc(Oc3ncccn3)cc2c1	?	?	5%	19	83	37%
COc1ccc(/C=N/NC(=O)c2nonc2N)cc1OC	21%	13%	6%	34*	80*	77%
Brc1ccc(-c2nnc(-c3ccco3)o2)cc1	?	-3%	-4%	47*	73*	2%
CCCN=Cc1sc2ccc(OCC)cc2c1O	?	?	-12%	41*	101*	.
Cc1ccc(NC(=O)Nc2nc3ccccc3s2)cc1NC(=O)Nc1nc2ccccc2s1	14µM*	.	.	16	76	4%
CC(=O)Nc1cccc(C(=O)/C=C/c2ccc(C)cc2)c1	13µM*	?	?	17*	12	?
COc1cccc2cc(C(=O)N3CCN(c4ncccn4)CC3)c(=O)oc12	-3%	2%	15%	14*	15	17%
COc1cccc(CNc2nc(-c3cccnc3)nc3ccccc23)c1	?	-28%	-29%	-5	-10	?
Cc1cccnc1Nc1nc(-c2ccc(O)cc2)cs1	10µM*	?	-29%	50*	157*	.
COc1cc(-c2nc3ccccn3c2/N=C/c2ccc(F)cc2)ccc1O	-5%	22%[46.1 µM]	17%[46.1 µM]	16*	24	19%
SMILES	HCV inh	MARV entry inh	LASV entry inh	CHX counter	Shiga inhibitor	FMDV antiviral
CC(Oc1ccc(F)cc1)C(=O)Oc1ccc(N(C)S(=O)(=O)c2ccccc2)cc1 (stereo unspecified)	34%	11%	0%	.	.	-10%
O=C(N/N=C/c1cccnc1)c1ccc([N+](=O)[O-])cc1Cl	10%	-8%	2%	10	35	23%
C=CCCC(=O)NC1CC(C)(C)Cc2c1cnn2-c1cccc(F)c1 (stereo unspecified)	-11%	.	.	3	7	5%
CN(C)CCCN(C(=O)c1sc2ccccc2c1Cl)c1nc2ccc(F)cc2s1	-1%	?	?	37*	79*	-32%
CC(C)CC(=O)Nc1ccc(C(=O)Nc2cccc(O)c2)cc1	-7%	?	28%[46.1 µM]	32*	74*	28%
COc1ccc(N2C(S)=C(C#N)C(=O)NC23CCCCC3)cc1	-1%	-22%[14.2 µM]	3%	0	16	36%
CC(=O)c1ccc(NC(=S)NC(=O)/C=C/c2ccc(F)cc2)cc1	7%	-2%[46.1 µM]	-7%	20*	26	5%
COc1ccc(C(=O)Nc2ccc(OCC(F)(F)C(F)F)c(C(F)(F)F)c2)cc1OC	11µM*	?	18µM*	-1	9	?
COc1ccc(OC)c(-c2cc(-c3cccnc3)nc(N)c2C#N)c1	?	1.4µM*	?	-1	21	?
C=CCOc1c(Cl)cc(CNc2ccc(N(C)C)cc2)cc1OC	?	?	?	42*	85	-17%
CN(Cc1c(C(=O)N/N=C/c2cccc(O)c2)nnn1-c1nonc1N)c1ccccc1	3%	.	.	-9	-13	-3%
O=C(Nc1cccnc1)c1ccccc1F	11%	4%[46.1 µM]	4%	4	14	10%
Cc1ccc2nc(-c3ccc(NC(=O)C(C)Sc4nncs4)cc3)sc2c1 (stereo unspecified)	?	.	.	.	.	-56%
CCC(C)NC(=O)CN1C(=O)NC2(CCOc3ccccc32)C1=O (stereo unspecified)	14%	0%[46.1 µM]	9%[46.1 µM]	-3	18	-1%
Cc1ccc(CN2CCN(Cc3ccc(Oc4ncccn4)cc3)CC2CCO)cc1 (stereo unspecified)	10%	.	.	-2	-21	-17%
CCOC(=O)c1sc(N=Nc2c(O)[nH]c(=O)[nH]c2=O)c(C(=O)OCC)c1C	-8%	-8%	-14%	1	-3	.
Cc1ccc(N=C2NC(=O)/C(=C\c3ccco3)S2)cc1	-3%	7%	?	28*	46*	47%
Cc1ccc(NC(=O)c2nnn(Cc3ccccc3)c2N)cc1C	.	?	-1%[46.1 µM]	.	.	46%
COc1ccc(C2c3cc4c(cc3OC(N3CCOCC3)C2C)OCO4)c(OC)c1 (stereo unspecified)	?	?	6.3µM*	.	.	0%
Cc1ccc(-c2csc3ncnc(OCC(=O)NC(=O)NCc4ccco4)c23)cc1	-23%	21µM*	?	15	29	?
Cc1cccc(-c2nc(CN3CCN(C(=O)C4CCCO4)CC3)cs2)c1 (stereo unspecified)	?	-36%	?	7.6*	7	-26%
NC(=O)c1cc(S(=O)(=O)N2CCOCC2)ccc1Sc1ccccc1N	8%	4%[46.1 µM]	-14%	.	.	4%
CCOC(=O)CC1(NC(=O)c2cc(COc3ccc(F)c(F)c3)on2)CCCCC1	?	.	.	1	-5	?
Cc1ccccc1CNC(=O)Nc1cccs1	?	18%	?	51*	66*	50%
O=C(NCc1ccccc1)NCc1cccs1	11%	?	15%[46.1 µM]	22*	41*	37%
O=[N+]([O-])c1cc(/C=N/N/C(=N/c2ccccn2)c2ccccn2)ccc1O	?	?	-22%	34*	123*	31%

Screening data: PubChem, National Center for Advancing Translational Sciences (NCATS)
